LASV entry inh – Lassa virus entry inhibition; 300,000 compounds, 1.2% hits; AID 540256; Potency, µM (titrated, usually from 37.9 µM), inactives show at the highest dose activity change, negative = inhibition, actives largely listed as inhibitors; Lassa virus pseudotype entry inhibition, cell reporter; calls by dose curve; tested in HEK293 cells; further: potency means the concentration at half of the fitted maximal effect; on the % scale 0 is the no-effect control and ±100 the full control effect; nearly all actives have a fitted effect of over 50% in size
Shiga toxin inh – blocks Shiga toxin action in Vero cells; 290,000 compounds, 9.2% hits; AID 2315; Vero cells, Shiga toxin protein synthesis inhibition reporter; inhibition, % at 38.7 µM; in the data active means inhibition mostly above about 28%, no sharp cut-off; inactive means mostly below about 43%; further: 0% is about no effect
Marburg entry inh – inhibitors of Marburg virus binding or cell entry. Marburg virus pseudotyped entry inhibition, cell reporter. Potency, µM (titrated, usually from 37.8 µM), for inactives: at the highest dose activity change, negative = inhibition, hits mostly inhibitors. 300,000 compounds, 1.8% hits; calls by dose curve; tested in HEK293 cells; further: potency means the concentration at half of the fitted maximal effect; on the % scale 0 is the no-effect control and ±100 the full control effect
Cycloheximide cs – counter-screen for Shiga toxin inhibitors: cycloheximide protein synthesis inhibition; cell reporter, cycloheximide protein synthesis inhibition counterscreen; max response, %; 300,000 compounds, 12% hits; in the data active means max response mostly above about 13%, no sharp cut-off; inactive means mostly below about 14%; further: read at 38.3 µM for the half of the compounds with a filed dose; 0% is about no effect
* hit, by the source's call; u = inconclusive; x = no result given; [ ] = another dose, or the depositor's remark. The list is not random: actives were taken first. Their share in the collection is about 12%.

SMILES | LASV entry inh | Shiga toxin inh | Marburg entry inh | Cycloheximide cs
CCn1c(NCc2ccc(OC)c(OC)c2)nc2ccccc21 | -8.2%[46.1 µM] | x | u | x
COC(=O)c1ccc(OCC2c3cc(OC)c(OC)cc3CCN2C(=O)c2ccccc2C)cc1 (centres undefined) | -4.0%[46.1 µM] | x | x | x
Cc1c(C(=O)N2CCc3ccccc3C2)sc2nc(-c3ccccc3)cn12 | 7.6% | 45.2* | -0.6% | 27.3*
CN(C)c1cccc(C(=O)OCC(=O)NCc2ccco2)c1 | u | 17.6 | 14.7% | 18.7*
FC(F)Sc1ccc(NC(=S)NC2CCC(NC(=S)Nc3ccc(SC(F)F)cc3)CC2)cc1 (centres undefined) | 0.0% | -3.4 | -4.8% | 10.0
Cc1ccc(N2CCN(/N=C/c3ccccc3)CC2)cc1 | x | 3.7 | x | -2.0
COc1ccc(CNC(C)C2COc3ccccc3O2)c(OC)c1 (centres undefined) | 1.7% | -21.7 | 11.2µM* | -0.4
CC(=O)N1CCCc2cc(S(=O)(=O)N3CCC(C(=O)Nc4cccc(Cl)c4C)CC3)ccc21 | 2.9%[46.1 µM] | x | x | x
COc1ccc(CNC(=O)CCCN2C(=O)CSc3c2c(C)nn3-c2ccccc2)c(OC)c1 | -6.1%[46.1 µM] | x | x | x
O=C(N/N=C/c1c(O)n(C2CCCCC2)c(=S)[nH]c1=O)c1ccccc1 | -1.6%[46.1 µM] | 47.8* | 17.6%[46.1 µM] | 22.1
CCN(CC)CCCN(Cc1cc2cc3c(cc2[nH]c1=O)OCO3)C(=O)Nc1ccccc1OC | 17.1% | -4.7 | 0.2% | -1.3
CCc1ccc(/C=C2/SC(=S)N(CC(=O)Nc3nc4ccccc4s3)C2=O)cc1 | -0.7% | 78.0* | 2.1% | 21.7*
CCOc1ccc(-n2nnnc2SCC(=O)N2CCOCC2)cc1 | -13.0% | 10.0 | 16.4% | -1.4
Cc1ccc(Cc2c(C)nn(-c3nc(C)c(C(=O)N4CCCCC4C)s3)c2C)cc1 (centres undefined) | 2.3%[46.1 µM] | x | -21.8%[46.1 µM] | x
O=C(CSc1ccc(-c2ccco2)nn1)N1CCCCCC1 | 1.2% | 51.1* | u | 23.8
O=C(COc1ccccc1Cl)Nc1cccnc1 | x | 72.8* | x | 39.6*
CCC(=O)Nc1ccc(OCc2nc3ccccc3s2)cc1 | x | 117.5* | u | 43.8*
COc1ccc(C2c3c(oc4ccc(F)cc4c3=O)C(=O)N2Cc2ccc3c(c2)OCO3)cc1 (centres undefined) | 0.0%[46.1 µM] | x | -1.7%[46.1 µM] | x
Cc1ccc(C(CC(N)=O)c2ccco2)cc1 (centres undefined) | -8.2% | -20.0 | 1.2% | 1.8
COc1ccccc1CN(Cc1cc2cc(C)ccc2[nH]c1=O)Cc1nnnn1Cc1ccco1 | u | 53.2* | 12.6µM* | 12.6
NCCNC(=O)Cn1c(=O)c2c3c(sc2n(Cc2ccccc2)c1=O)CCCC3 | u | -7.8 | -41.3% | -1.9
CCOc1ccc(NC(=O)N[C@@H](CCSC)C(=O)OC)cc1 | -0.2% | 7.1 | 1.3% | 5.4
COc1ccc(Nc2nc(OC)nc(N3CCOCC3)n2)cc1 | x | 4.9 | x | 8.9
Cc1cc(NC(=O)CSc2ccccn2)cc(NC(=O)CSc2ccccn2)c1 | u | -7.3 | -26.9%[46.1 µM] | -1.6
COc1cccc2c1cc1c(=O)n(CC(=O)NCc3ccc(C)o3)nc(C)n12 | x | x | 22.7%[46.1 µM] | x
SMILES | LASV entry inh | Shiga toxin inh | Marburg entry inh | Cycloheximide cs
N#C/C(=C(/O)c1ccc(F)cc1)c1nc2ccccc2s1 | x | 20.5 | u | 19.9*
O=C(c1cc(COc2ccc(F)cc2F)on1)N1CC[C@@H]2CCCC[C@H]2C1 | -10.7% | -9.7 | -11.9% | -1.5
CC(C)(C)c1cc(C(=O)N/N=C/c2ccccn2)n[nH]1 | x | 52.6* | x | 21.1*
O=C(Nc1ccc2c(c1)C(=O)OC2)c1ccccc1Cl | 0.2%[46.1 µM] | 22.6 | u | 25.8*
Cc1cccc(N/C=C/c2onc(C)c2[N+](=O)[O-])c1 | u | 89.0* | u | 31.3*
Cc1ccc(-c2cc(-c3ccccc3Cl)[nH]n2)c(O)c1 | 14.5% | 128.1* | u | 50.7*
CC(C)Oc1ccc(C(=O)Nc2nc3ccccc3[nH]2)cc1 | 1.12µM* | 33.2 | u | 24.6*
CC(C)(C)C1=NN(C(=O)c2ccccc2)C(O)(C(C)(C)C)C1 (centres undefined) | u | 34.3* | -1.1% | 13.0*
Cc1ccc(C(=O)NC(=S)NNC(=O)c2ccccc2)cc1 | x | 6.5 | x | 8.9
O=C(NCc1cccs1)Nc1ccc2c(c1)OCO2 | 18.1% | 68.7* | 29.4% | 39.8*
COc1ccc(OC)c(NC(=O)C(=O)N/N=C(\C)CC(=O)Nc2ccc(Cl)cn2)c1 | -4.9%[46.1 µM] | -4.6 | -10.9%[46.1 µM] | -2.9
CCOCCn1c(N2CCN(c3ccccc3)CC2)nc2c1c(=O)[nH]c(=O)n2C | u | 57.1 | 4.0%[46.1 µM] | 21.2*
COc1ccc(CNC(=O)c2ccc(Br)cc2)cc1 | x | 62.9 | x | 12.8*
COc1ccc2cc(C3CC(c4ccco4)=NN3C(=O)CCC(=O)O)c(Cl)nc2c1 (centres undefined) | 1.6% | 9.9 | u | -0.6
CC1CCC/C(=N\NC(=O)Nc2ccccc2)C1 (centres undefined) | -2.2% | 53.3* | 2.6% | 26.6*
CN(C)c1ccc(C2CC(c3ccccc3)=Nc3nc(-c4ccccc4)cn32)cc1 (centres undefined) | 7.0% | 11.7 | u | 30.8*
O=C(Nc1ccon1)c1ccc2c(c1)OCO2 | 13.9% | 31.1* | 4.9% | 42.7*
Cc1nn(CC(=O)N2CCN(c3ccccc3)CC2)c(=O)c2cccn12 | 13.3%[46.1 µM] | -4.4 | -1.4%[46.1 µM] | -0.4
CSCCC(NC(=O)c1ccccc1C)C(=O)O (centres undefined) | 15.2%[46.1 µM] | 13.1 | u | -1.6
O=C(COc1ccc(-c2nnco2)cc1)N1CCOCC1 | 18.3% | x | 0.7% | x
Nc1nc2c(s1)COc1ccccc1-2 | x | 42.5 | x | 13.7*
CNc1cnn(-c2ccc(C)cc2)c(=O)c1Cl | -8.7% | 81.3* | u | 40.0*
CN1CCN(/N=C/c2cccc(Cl)c2Cl)CC1 | x | 41.2* | x | 28.7*
Cc1oc(-c2ccccc2F)nc1CS(=O)(=O)CC(=O)N1CCN(c2ccc(Cl)cc2)CC1 | u | x | -27.2%[46.1 µM] | x
CN(C)c1ccc(NC2=C(Cl)C(=O)c3ccccc3C2=O)cc1 | u | 69.2* | u | 51.2*
SMILES | LASV entry inh | Shiga toxin inh | Marburg entry inh | Cycloheximide cs
Cc1cccc(C)c1OCc1cc(C(=O)N(Cc2nccn2C)C(C)C)no1 | u | 25.0 | 0.8% | 19.3*
NC(=O)c1ccc(NC(=O)c2ccc3c(c2)OCO3)cc1 | -1.6% | 111.5 | -10.2% | 36.6*
Cc1cccc(/C=C/c2onc(C)c2[N+](=O)[O-])n1 | -28.1% | x | -4.4%[46.1 µM] | x
COc1ccc(CCC(=O)NC(C)c2ccccc2)cc1OC (centres undefined) | x | -4.0 | x | 3.6
O=C(N/N=C/c1cccc(O)c1)C(=O)N1CCCCCC1 | -1.6%[46.1 µM] | 3.8 | u | 7.8
CC(C)(C)C(=O)NC(=S)Nc1ccc(F)cc1 | 6.5% | 87.2* | u | 30.9*
O=C(c1nc2ccccc2s1)N1CCN(c2ccccn2)CC1 | 7.0% | 28.7* | u | 20.7*
Cc1ccc(OCC(=O)Nc2ccc3oc(=O)ccc3c2)c(C)c1 | x | -6.5 | 15.4%[46.1 µM] | -0.2
Cc1[nH]c2ccccc2c1/C=N/NC(=O)CCC(=O)Nc1ccccc1 | 3.0% | 10.5 | u | -1.4
OC[C@H]1O[C@@H](Oc2cc(O)cc(/C=C/c3ccc(O)cc3)c2)[C@H](O)[C@@H](O)[C@@H]1O | x | 95.0* | x | 27.5*
Cc1ccc(NC(=O)c2cccs2)cc1[N+](=O)[O-] | -9.5% | 38.0* | -12.6%[46.1 µM] | 35.6*
O=C(COC(=O)c1ccccc1-c1ccccc1[N+](=O)[O-])c1ccccc1 | -16.9% | 20.0 | -2.9% | 22.3*

Source: PubChem
